The list is not random: actives were taken first. Their share in the collection is about 5.3%.
ALR inh: inhibitors of human sulfhydryl oxidase ALR; purified ALR, DTT oxidation, H2O2 HRP-luminol luminescence; inhibition, % (no concentration beside the values); hit rate 3.8% among 290,000; AID 485317;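 active = mean replicate inhibition above about 79%, with every replicate also reaching it, limit read from the data; inconclusive = only one of the two criteria met; inactive = mean below limit and not every replicate reaching it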
Target sequence (P55789 whole entry, looked up): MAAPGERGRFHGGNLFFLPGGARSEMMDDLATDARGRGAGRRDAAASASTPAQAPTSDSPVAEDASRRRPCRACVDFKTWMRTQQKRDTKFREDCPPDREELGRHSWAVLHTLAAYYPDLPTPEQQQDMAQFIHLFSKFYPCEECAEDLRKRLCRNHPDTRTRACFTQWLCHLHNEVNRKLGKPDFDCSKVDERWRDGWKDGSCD
HIF act: HIF pathway transcriptional activation; U2OS HRE-luciferase reporter, luminescence; normalized: DMSO 0%, desferrioxamine 100%; activation, % at 7.5 µM (by protocol); hit rate 0.32% among 300,000;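 active = mean activation of at least 10% of the iron chelator positive control signal, with at least half of replicates also reaching 10%; inconclusive = mean and replicate majority disagree about reaching 10%; inactive = mean and most replicates under 10%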
PfM18AAP inh: PfM18AAP enzyme inhibition; recombinant PfM18AAP, H-Glu-NHMec fluorogenic cleavage; inhibition, % at 7.35 µM; hit rate 1.2% among 290,000;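 active = inhibition above the campaign mean inhibition over all tested compounds plus 3 SD, cut at about 28% in these data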
Mot1-301 SUMO: blocks SUMOylation pathway, rescuing yeast Mot1-301 growth | S. cerevisiae Mot1-301 growth rescue, ATP luminescence, 38.5C; percent above DMSO median, 100 means doubled | hit rate 1% among 320,000 | AID 2716 | growth rescue, % at 18.8 µM;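 active = every valid replicate shows activation above 250% relative to neutral control wells; inactive = the rest, any valid replicate at or below 250%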
Large screens that a line does not name were inactive.

CCN(CCCNC(=O)CC(C(=O)N1CCc2ccccc21)n1ccnc1)c1ccccc1 (configuration not stated)	ALR inh 98.9
CSc1ccc(/C=C(\C(=O)O)c2ccc(S(=O)(=O)N3CCCCC3)s2)cc1	ALR inh 90.1
Cc1ccc(-c2n[nH]c(=S)n2/N=C/c2ccc(C)o2)cc1	none
CCc1cccc(CC)c1-n1c(-c2cccnc2)n[nH]c1=S	none
CCN1CCN(C(=O)Cn2ncc3c2-c2ccccc2OC3)CC1	none
COc1ccccc1CNc1ncc(-c2ccc(F)cc2)n1C	ALR inh 98
O=C(N/N=C/c1cc(Cl)cc([N+](=O)[O-])c1O)c1ccccc1NS(=O)(=O)c1cccs1	none
O=C(CCNc1ccc(F)cc1)c1cccc([N+](=O)[O-])c1	none
CC(C)NC(=O)c1ccc(C(C)C)cc1	none
COc1ccc(N2CCN(C(=O)C3CCCN(S(=O)(=O)c4ccc(C)cc4)C3)CC2)cc1 (configuration not stated)	none (no result: ALR inh)
Cc1cc(N2CCC(N(C)C3CCCC3)CC2)nc2cc(O)ccc12	none
Cc1ccsc1C(=O)OCC(=O)c1cc(C)n(C)c1C	none (no result: HIF act, PfM18AAP inh)
O=C(N/N=C/c1cc([N+](=O)[O-])ccc1O)c1cccc2ccccc12	HIF act 11.1
Cc1ccc2nc(N(CCN(C)C)C(=O)c3cc(Cl)sc3Cl)sc2c1	ALR inh 96.5
CCCc1cc(=O)oc2cc(C)cc(OC(C)C(=O)NCc3ccncc3)c12 (configuration not stated)	none
CCc1[nH]nc(C(=O)N2CCCC(C(=O)c3cccc(C(F)(F)F)c3)C2)c1C (configuration not stated)	none
Cc1cc(C)n(C(=O)c2cc([N+](=O)[O-])cc([N+](=O)[O-])c2)n1	none
CSc1ccccc1NC(=O)CSc1nnc(COc2ccccc2)o1	none
CCOC(=O)c1c(C)[nH]c(C(=O)COC(=O)c2cnccn2)c1C	none (no result: HIF act, PfM18AAP inh)
CCOC(=O)CC1=NN(c2ccccc2)C(=O)C1	none
CC(C)(C)C(=O)Nc1nc(C2CCCN2S(=O)(=O)c2ccc(Cl)cc2)cs1 (configuration not stated)	none (no result: ALR inh)
COc1cccc(CNc2ccc(N3CCC(C)CC3)cc2)c1OC	ALR inh 98
Cc1ccc(C)c(OCCCN2CCCC2)c1	none
CC(C)Cn1c(-c2ccc(Br)cc2)c[nH]c1=S	ALR inh 96.9
O=C(c1ccc(F)cc1)N1CCCCC(S(=O)(=O)c2ccccc2)C1=O (configuration not stated)	none (no result: ALR inh)
Cc1cc(O)c(C(C)C)cc1N=Nc1ccccc1C(=O)O	none
COc1ccc(NC2CCCN(C(=O)c3ccc4[nH]c(C)c(C)c4c3)C2)cc1OC (configuration not stated)	ALR inh 99
Cc1c(NC(=O)COC(=O)COc2ccc(Nc3ccccc3)cc2)c(=O)n(-c2ccccc2)n1C	ALR inh 99
COc1ccccc1CN1CN(S(=O)(=O)c2ccccc2)c2nc3ccccc3nc21	none
O=C(O)c1cccc(Nc2c3ccccc3nc3ccccc23)c1	none
COc1ccc(NC2CCCN(C(=O)c3ccc(OC)cc3OC)C2)cc1 (configuration not stated)	ALR inh 99
COc1ccccc1N1CCN(S(=O)(=O)c2cccs2)CC1	none
CC(=O)Nc1nc(=S)n(-c2ccccc2)[nH]1	ALR inh inconclusive
Cc1cc(NC(=S)N(Cc2ccc(Cl)cc2)Cc2ccc(C(=O)O)cc2)ccc1Cl	none
CCOC(=O)C(=NCC1CCCO1)NNc1cc(Cl)ccc1Cl (configuration not stated)	ALR inh 99
CSc1nnc2c(n1)c(C)nn2-c1cccc(C)c1	ALR inh 95.0 (no result: Mot1-301 SUMO)
Cc1cccc(C)c1NC(=S)/C(=C(\[O-])c1cccs1)[n+]1ccccc1	none
Cc1ccc2nc(Cl)c(C3CC(c4cccs4)=NN3S(C)(=O)=O)cc2c1 (configuration not stated)	none
Cc1ccnc(Sc2ccc([N+](=O)[O-])cc2[N+](=O)[O-])n1	none
CC1(C)CC(=O)C(C(c2ccncc2)C2C(=O)CC(C)(C)CC2=O)C(=O)C1	none (no result: ALR inh)
CCCC(C)c1nnc(NC(=O)CCS(=O)(=O)Cc2ccccc2)s1 (configuration not stated)	PfM18AAP inh 28.8
CN1CC(=O)N(CC(=O)Nc2ccc(SC(F)F)cc2)C1=O	ALR inh 98.3
O=C(NN1C(=O)/C(=C\c2ccc(O)c([N+](=O)[O-])c2)SC1=S)c1ccccc1Cl	none
Oc1cc2c(cc1O)C(c1ccccc1)CNCC2 (configuration not stated)	ALR inh 98 (no result: PfM18AAP inh)
CCOC(=O)N1CCN(C(=O)CSc2nc3nc(C)cc(C)n3n2)CC1	none (no result: HIF act, PfM18AAP inh)
O=C(C1CCCCC1)N1CCN=C1SCc1cccc([N+](=O)[O-])c1	ALR inh 100
COc1cc(-c2nc3ccccn3c2/N=C/c2cc(OC)c(O)cc2Cl)ccc1O	ALR inh 94
O=C(NC(=S)NNC(=O)[C@H]1C[C@@H]1c1ccccc1)c1cccc(F)c1	ALR inh 98
O=C(CCNc1cccc(Cl)c1)c1ccco1	ALR inh 97
COc1ccc(C)cc1NC(=O)CCN1CCN(c2ccccc2F)CC1	none
CCn1c(SCC(=O)Nc2oc(-c3ccccc3)c(-c3ccccc3)c2C#N)nnc1-c1ccncc1	none
N#C/C(=C\c1ccc(O)c(O)c1)C(=O)c1ccc(O)c(O)c1	ALR inh 100 (no result: HIF act, PfM18AAP inh)
COc1ccc(C2/C(=C(/O)c3ccc4c(c3)CC(C)O4)C(=O)C(=O)N2CCN2CCOCC2)cc1 (configuration not stated)	none
O=C(NNC(=S)NC(=O)c1ccccc1Cl)c1cccc([N+](=O)[O-])c1	ALR inh 96.7
C/C(N)=C(/C#N)C(=O)COC(=O)CCC1CCCC1	none
COc1cc(-c2nc3ccccn3c2/N=C/c2cccc(F)c2)ccc1O	ALR inh 78
Cc1cc(C)c(O)c(-c2cc(C(=O)Nc3c(C)n(C)n(-c4ccccc4)c3=O)[nH]n2)c1	ALR inh 99 (no result: Mot1-301 SUMO)
CCOC(=O)c1c(CN2CCN(C)CC2)n(-c2ccccc2)c2cc(Br)c(O)cc12	ALR inh 79
O=C(COC(=O)c1ccc([N+](=O)[O-])o1)Nc1ccc(Br)cc1F	Mot1-301 SUMO 337 (no result: HIF act, PfM18AAP inh)
O=C(NCCCNc1ccnc2cc(Cl)ccc12)c1ccccc1F	none
CCOC(=O)N1CCN(C(=O)c2cc3cc(Cl)ccc3[nH]2)CC1	none
O=C(NC1=NCCS1)c1ccc(C(F)(F)F)cc1	none
CCCc1sc(N/N=C/c2ccccn2)nc1-c1ccc(F)cc1	HIF act 20
COc1cccc(N2CCN(CC(=O)NC(C)c3ccccc3)CC2)c1 (configuration not stated)	ALR inh 81
COc1cc(-c2nc3ccccn3c2/N=C/c2ccccc2)ccc1O	ALR inh 84
Cc1ccc(NC2CCCN(C(=O)C3CCCC3)C2)cc1C (configuration not stated)	ALR inh 99
COc1ccc(CN=C(C)c2c(C(F)(F)F)[nH]n(-c3nc4ccccc4s3)c2=O)cc1	none (no result: ALR inh)
CC(=O)N1c2ccccc2[C@@H](C)[C@@H]1C	none (no result: HIF act, PfM18AAP inh)
Cc1cc(C(=O)NP(=O)(N2CCOCC2)N2CCOCC2)c(C)n1-c1ccc(N(C)C)cc1	ALR inh 93
CCCOc1ccc(CNCCCOCC)cc1OC	none

High-throughput results from PubChem BioAssay.
